Screens (PubChem)
Efflux pump mplx – inhibitors of Candida efflux pumps in yeast, primary screen, S. cerevisiae, Nile Red, multiplex. 330,000 tested, 0.44% active. inhibition, % at 10 µM. S. cerevisiae Candida pump triplex;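 active = plate passing quality check with inhibition over a set limit, or well fluorescence over plate mean plus 4 SD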;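 note: Nile Red retained in pooled yeast measured as flow cytometry median fluorescence; 0% = buffer negative control and 100% = Enniatin B positive control; higher means more Nile Red kept so more efflux inhibition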
PHOSPHO1 block – PubChem AID 1565. Phosphoethanolamine/phosphocholine phosphatase (Homo sapiens), Q8TCT1. recombinant PHOSPHO1, absorbance phosphatase assay. inhibition, % at 13.3 µM. 290,000 tested, 1.1% active; in the data active = inhibition above about 60%
Cl transport mod – KCC2 cotransporter modulators, thallium flux, primary screen, cell-based, HEK293 KCC2, FluoZin-2 fluorescence, MLSMR; Solute carrier family 12 member 5 (Homo sapiens), Q9H2X9; KCC2 cells, thallium flux FluoZin-2 fluorescence; B-score of Tl+ flux slope (higher = more flux/activation; lower = inhibition) at 10 µM; 190,000 tested, 2.2% active; AID 1456, 2008;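 active = thallium flux slope and its plate-corrected score both differing from the plate sample mean at a set confidence after two filtering rounds, in either direction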;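 note: slope of fluorescence scaled to starting intensity during 10 to 20 s after thallium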
Target sequence (Q9H2X9 whole entry, looked up): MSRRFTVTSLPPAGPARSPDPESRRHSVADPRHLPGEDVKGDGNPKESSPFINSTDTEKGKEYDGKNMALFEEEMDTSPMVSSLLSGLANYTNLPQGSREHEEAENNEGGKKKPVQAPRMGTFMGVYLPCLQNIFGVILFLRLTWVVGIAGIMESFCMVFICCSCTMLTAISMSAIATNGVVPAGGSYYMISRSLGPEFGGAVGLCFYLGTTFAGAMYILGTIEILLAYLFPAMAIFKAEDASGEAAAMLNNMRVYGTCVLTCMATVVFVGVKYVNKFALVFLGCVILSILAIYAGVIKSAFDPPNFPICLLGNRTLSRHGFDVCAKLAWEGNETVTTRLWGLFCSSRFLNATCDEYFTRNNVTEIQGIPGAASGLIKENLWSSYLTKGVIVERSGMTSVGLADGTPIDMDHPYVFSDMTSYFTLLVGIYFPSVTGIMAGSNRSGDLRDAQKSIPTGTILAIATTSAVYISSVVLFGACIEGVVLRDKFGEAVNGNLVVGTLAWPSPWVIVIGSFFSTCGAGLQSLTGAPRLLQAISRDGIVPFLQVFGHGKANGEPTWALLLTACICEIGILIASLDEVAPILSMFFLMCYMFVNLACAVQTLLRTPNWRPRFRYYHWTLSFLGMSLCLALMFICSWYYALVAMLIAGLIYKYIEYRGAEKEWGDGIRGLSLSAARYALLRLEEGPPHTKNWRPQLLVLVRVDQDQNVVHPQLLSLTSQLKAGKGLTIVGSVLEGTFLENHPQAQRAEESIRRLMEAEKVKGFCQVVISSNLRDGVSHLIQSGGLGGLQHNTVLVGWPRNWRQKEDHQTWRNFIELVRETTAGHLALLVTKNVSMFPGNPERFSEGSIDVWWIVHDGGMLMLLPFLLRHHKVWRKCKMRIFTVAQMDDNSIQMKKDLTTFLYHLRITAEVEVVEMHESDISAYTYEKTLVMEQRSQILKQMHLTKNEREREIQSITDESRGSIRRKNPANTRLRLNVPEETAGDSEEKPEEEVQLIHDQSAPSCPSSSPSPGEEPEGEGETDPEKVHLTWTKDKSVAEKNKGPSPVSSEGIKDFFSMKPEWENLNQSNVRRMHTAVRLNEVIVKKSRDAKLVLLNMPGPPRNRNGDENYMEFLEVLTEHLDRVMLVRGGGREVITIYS
Calb FLC – C. albicans growth inhibition with fluconazole, primary screen, CaCi-2 strain, Alamar Blue fluorescence. C. albicans CaCi-2 (fluconazole-resistant clinical isolate) + fluconazole, 48 h. growth inhibition, % (no concentration beside the values). 300,000 tested, 0.57% active. AID 1979, 2009;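 active = growth inhibition above about 58% in most replicates, limit read from the data, passing the limit was not always enough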;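 note: all wells also contain fluconazole at 8 µg/ml as a sub-toxic cotreatment; 0% = median of DMSO wells and 100% = median of geldanamycin control wells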
H9c2 protect – cardioprotection against H2O2-induced cell death, primary screen, uHTS, H9c2 cells, ATPLite luminescence; H9c2 cardiomyocytes, H2O2 injury protection, 2 h; 360,000 tested, 0.63% active; protection from H2O2 cell death, % at 20 µM; AID 588492, 2011;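 active = compounds giving at least 50% protection of heart cells from peroxide-induced death in the single-dose screen, raw or plate-pattern-corrected value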;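 note: 0% = DMSO wells with peroxide and 100% = DMSO wells without peroxide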
Numbers without * were called inactive; i = inactive; ? = inconclusive; / = not tested or not shown. Sampled rows, rich in hits. Any-hit rate of the full collection: about 3.3%.

SMILES	Efflux pump mplx	PHOSPHO1 block	Cl transport mod	Calb FLC	H9c2 protect
Cc1ccc(C)c(S(=O)(=O)N2CCN(C(=O)CCc3nc4ccccc4c(=O)[nH]3)CC2)c1	0.1	/	/	2.4	57.4*
O=C(NCC(=O)N(Cc1ccccc1)C(C(=O)NC1CCCC1)c1cccnc1)c1ccco1 (centres undefined)	0.2	199.4*	0.853	-31.1	4.0
CCOc1ccc(-c2c(C(=O)N/N=C/c3ccc(C)cc3)nnn2-c2nonc2N)cc1	-0.1	20.0	0.885	4.6	-1.2
CCn1c(SCC(=O)NC2CCCCC2)nc2c(c1=O)SCC2	0.0	-5.4	/	-1.4	1.4
CCOc1ccccc1-c1c2cc(O)c(=O)cc-2oc2cc(O)c(O)cc12	/	8.6	i	/	60.1*
CSCSC1=C(C#N)C(c2ccccc2Cl)C(C(C)=O)=C(C)N1 (centres undefined)	0.0	93.2*	/	12.0	-15.0
O=C1C2C3C=CC(CO)(O3)C2C(=O)N1c1ccc(-c2ccccc2)cc1 (centres undefined)	1.7*	-8.5	/	3.0	/
O=C1NC(=O)c2cc([N+](=O)[O-])cc3cccc1c23	0.2	14.1	/	-4.1	54.7*
O=C(CNC(=O)c1[nH]cnc1C(=O)N[C@@H](Cc1ccccc1)C(=O)OCc1ccccc1)OCc1ccccc1	-0.1	-13.0	/	-2.1	10.2
C=CCSc1nnc(-c2cc(Br)ccc2N)c(=O)[nH]1	0.3	90.4*	/	4.7	-8.0
COc1ccc(-c2cc(CCCC(=O)N3CCN(c4ccc(OC)cc4)CC3)no2)cc1	0.0	-5.3	-0.927	2.2	-19.3
CSc1cccc(NC(=O)CCCNC(=O)c2ccc(Cl)cc2)c1	-0.1	11.0	/	4.9	0.1
CC(C)(C)OC(=O)CNC(=O)c1[nH]cnc1C(=O)Nc1ccc(CNC(=O)OC(C)(C)C)cc1	0.0	29.7	-1.26	17.4	86.6*
CC(OC(=O)Cn1[nH]c(=O)c2ccccc2c1=O)C(=O)Nc1cccc(Cl)c1 (centres undefined)	0.2	/	/	18.4	59.1*
Cc1ccc(NS(=O)(=O)c2cc(-c3n[nH]c(=O)c4ccccc34)ccc2C)cc1	-0.1	-5.0	-1.53	-4.7	50.4*
CC(=O)c1cccc(Nc2nc(-c3sc(N)nc3C)cs2)c1	-0.1	29.1	/	12.0	70.4*
COc1ccc(-c2nnc(Nc3nc4c(OC)cccc4s3)o2)c(OC)c1	0.1	-18.3	84.8*	101.2*	36.2
c1csc(Cc2nn3c(-c4ccncc4)nnc3s2)c1	0.0	72.2*	-0.227	54.7	4.6
COC(=O)CSC1=C(C#N)C(=O)NC(c2ccccc2)S1 (centres undefined)	0.1	97.5*	/	-1.0	7.7
CCn1c(CSc2nc3ccccc3s2)nnc1SCC(=O)c1ccc(O)c(O)c1	0.1	85.5*	-1.06	104.7*	62.1*
Cc1ccc(C(=O)CSc2nnc(-c3ccc4[nH]c(C)c(C)c4c3)o2)cc1C	0.2	74.2*	-0.718	-6.7	0.2
CCOC(=O)c1c(NC(=O)c2ccc(Br)o2)sc(C)c1CC	0.1	-36.1	0.313	2.2	3.8
Cn1c(N2CCN(C(=O)Nc3ccc(F)cc3)CC2)nc2ccccc21	0.0	-6.8	-0.443	-11.5	-1.3
C=CC[N+]1(CC(=O)NCc2ccc(NC(C)=O)cc2)CCOCC1	0.3	33.4	/	1.0	-1.8
Cc1ccnc(NC(=O)CSc2cc(=O)n(C)c3ccccc23)c1	0.0	63.2*	/	-21.9	17.0
SMILES	Efflux pump mplx	PHOSPHO1 block	Cl transport mod	Calb FLC	H9c2 protect
Cn1c(=O)n(CCc2ccccc2)c(=O)c2c1nc1n2CCN1Cc1ccco1	0.1	10.2	/	-5.4	98.1*
Cc1ccc(S(=O)(=O)N2CCOCC2)cc1NC(=O)COC(=O)COc1ccc(C#N)cc1	/	/	/	/	-1.6
Cc1ccc(N2C(=O)[C@@H]3[C@H](C2=O)C2c4ccccc4C=CN2[C@@H]3C(=O)c2ccco2)c(C)c1 (some centres undefined)	0.2	38.7	/	-2.3	5.1
N#Cc1nc(Cc2cccc3ccccc23)oc1NCCCn1ccnc1	-0.1	-3.4	-3.43*	-7.5	14.9
CN1C[C@@H]2[C@@H]3C(=O)N(C)C(=O)[C@@H]3[C@](C)(C1=O)N2C(=O)c1ccc(Br)cc1	/	/	/	/	0.6
c1ccc(-c2nn3c(Cn4cnc5ccccc54)nnc3s2)cc1	0.0	65.8*	-1.3	33.1	-2.8
O=C(NCc1ccccc1Cl)c1ccc2nc([C@@H]3O[C@H](CO)[C@H](O)[C@H](O)[C@H]3O)[nH]c2c1	/	/	/	/	6.0
O=C(CSc1ncnc2c1cnn2-c1ccc(Cl)cc1)NCc1ccc2c(c1)OCO2	-0.1	1.5	20.8*	3.2	9.1
Cc1ccc(C)c(S(=O)(=O)Nc2ccc(O)cc2)c1	0.0	11.4	/	-2.2	-2.8
O=[N+]([O-])c1ccc(NNC(=S)Nc2ccccc2)cc1	0.1	85.7*	0.882	?	-36.3
CCOC(=O)c1c(OCC)[nH]c2c1cc(O)c1ccccc12	-0.1	67.3*	-0.436	33.9	-13.6
COc1cc(/C=C/c2nnc3c4ccccc4ncn23)cc(OC)c1OC	-0.2	-11.4	0.0147	-4.4	67.5*
O=C(N/C(=C\c1ccc(Br)cc1)C(=O)N1CCOCC1)c1ccco1	0.1	36.2	/	0.7	-1.4
COCCn1cnc2c(c1=O)c1nc3ccccc3nc1n2/N=C/c1cccc(OC)c1	0.1	7.5	-0.00924	22.9	51.8*
COc1cc(/C=C/C(=O)Nc2cccnc2)cc(OC)c1OC	0.6	-45.5	/	75.6*	16.4
Cc1cc(Br)ccc1SCC(=O)OCC(=O)NC1CCCC1	0.2	12.4	0.841	19.9	-1.7
Cc1nn(CC(=O)NCCCN2C(C)CCCC2C)c(=O)c2cc3occc3n12 (centres undefined)	-0.1	11.6	/	-1.7	4.2
O=C(/C=C/c1ccccc1[N+](=O)[O-])NCCCN1CCCC1=O	-0.2	9.0	/	-13.2	-0.2
O=[N+]([O-])c1ccc(N/N=C/c2ccc(O)c(O)c2O)c(S(=O)(=O)N2CCOCC2)c1	/	43.9	0.591	99.9*	22.2
O=C(OCC(=O)N1CCc2ccccc21)c1n[nH]c(=O)c2ccccc12	-0.1	/	/	/	72.9*
Cc1cc(NC(=O)CO/N=C/c2ccc3c(c2)OCO3)ccc1Br	0.1	33.5	-0.716	-10.5	-7.9
COc1ccc(NC(C)=O)cc1NC(=O)C1CCN(C(=O)Nc2ccccc2)CC1	0.1	/	/	-1.7	-1.4
COc1cccc(CNC(=O)COC(=O)c2ccc(-c3ccc(O)cc3)cc2)c1	/	/	/	/	3.5
CC1CC2OC2CC1COC(=O)C1CC2OC2CC1C (centres undefined)	/	/	/	/	-2.3
CC1CCCC(C)N1CC(O)COCc1ccccc1F (centres undefined)	-0.1	24.1	/	-3.3	0.1
O=C(CN1CCN(S(=O)(=O)c2ccc(F)cc2)CC1)NC1CCCC1	0.0	60.6*	/	-1.8	3.4
CCOc1cc(N2CCOCC2)c(OCC)cc1NC(=O)c1ccccc1N1CCCC1=O	/	/	/	/	-3.2
